Records with an inconclusive call do not appear. Where a call stands in place of a potency, no number is given. The source made the active and inactive calls. The call rests on the fitted dose curve; in most records, active means well fitted curve in the direction sought with a large enough effect in the repeat runs; inconclusive means weak or mixed curves; inactive means no such curve, though single readings can be large; an effect the other way counts as inactive or inconclusive.
Further: nearly all actives have a fitted effect of over 50% in size.

A short description of one assay: qHTS RealTime-Glo MT Cell Viability Assay in HEK293 cells - 32 hour (AID 1224868). Further: potency means the concentration at half of the fitted maximal effect. The following applies: RealTime-Glo luminescence; series mostly up to 76.8 µM. The method, boiled down: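 HEK293 cells seeded with NanoLuc/prosubstrate reagent, rested 5 h at 37 C, then dosed and kept at 37 C up to 40 h. Nonlytic real-time luminescence from viable cells read at 0, 8, 16, 24, 32 and 40 h.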
(qHTS replaces the single test concentration by a dilution series.)
As to `Cc1ccc(C(C)(C)O)cc1`, the Potency entry is “inactive”.
On the same count and under the same terms, with `CCCCN(CCN(CCCC)C(=O)N1CCOCC1)C(=O)N1CCOCC1` the entry was “inactive”; with `CC1CC(OC(=O)C(O)c2ccccc2)CC(C)(C)N1C` (stereo unspecified), “inactive”.
As for `OCCN1CCN(CCCN2c3ccccc3Sc3ccc(Cl)cc32)CC1`, the Potency was 23.9 µM (active).
Regarding `CCCCCC[C@@H](O)C/C=C\CCCCCCCC(=O)OCC(O)CO` (stereo partly specified), the Potency entry was “inactive”.

The nature of another assay: A CellTox Green Cytotoxicity Assay to monitor cytotoxicity in HEK293 cells - 0 hour (AID 1224869). The following applies: CellTox Green fluorescence; series mostly up to 76.8 µM. The method in brief:
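Homogeneous no-lysis format: HEK293 cell suspension mixed with CellTox Green reagent, seeded, incubated 5 h at 37 C/5% CO2, then dosed by pintool with compound in DMSO.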
For `Oc1cccc(Nc2ccccc2)c1`, the Potency entry was “inactive”.
As to `Cc1cc2c(OCC(CNC(C)(C)C)OC(=O)c3ccccc3)cccc2[nH]1` (stereo unspecified), the Potency result was “inactive”.
As to `CCC1(CO)COCOC1`, the Potency result is “inactive”.
Take `CC(C)(C)C(=O)C(=O)O`: the Potency result was “inactive”.
`CCCCOc1ccc(OCCCN2CCOCC2)cc1`: the Potency entry is “inactive”.
Consider `O=[N+]([O-])c1cc(C2CCCCC2)c(O)c([N+](=O)[O-])c1`, for which the Potency result is “inactive”.
Take `CN1CCCC(n2nc(Cc3ccc(Cl)cc3)c3ccccc3c2=O)CC1` (stereo unspecified): the Potency entry is “inactive”.
As to `C(=C\c1ccccc1)/c1ccccc1`, the Potency entry is “inactive”.
Still for that read-out and setting: then `Clc1cc(Cl)nc(Cl)n1`, with “inactive”.
Take `O=C1NCCN1CCO`: the Potency entry was “inactive”.
In the case of `CCCCCCCCOc1ccc(C(=O)O)cc1`, the Potency entry is “inactive”.
In the case of `Oc1c(I)cc(I)c2cccnc12`, the Potency result was “inactive”.
Regarding `CCOC(=O)c1ccc(I)cc1`, the Potency result is “inactive”.
Regarding `Cc1cc(O)ccc1O`, the Potency result was “inactive”.
`c1csc(SSc2cccs2)c1`: the Potency result was “inactive”.
`O=C1c2ccccc2C(=O)c2c(O)c(O)cc(O)c21`: the Potency result is “inactive”.
On the same count and under the same terms, then `CCOC(=O)/C=C/C(=O)OCC`, with “inactive”; and `CCCCCCCC/C=C\CCCCCCCCO`, with “inactive”.
`O=C1Cc2cc(Cl)ccc2N1`: the Potency result is “inactive”.
Take `CC(C)COCC(CN(Cc1ccccc1)c1ccccc1)N1CCCC1` (stereo unspecified): the Potency result was “inactive”.
Take `C=CC(=O)[O-].C=CC(=O)[O-].[Zn+2]`: the Potency entry was “inactive”.

The values are drawn from PubChem BioAssay (Tox21).
